{"source": "PubChem BioAssay AID1159580", "about": "(chemical genetic matrix, 2015)", "test": "chemical genetic growth profiling, strain panel (AID 1159580);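 further: tested at 20 µM; growth read once vehicle control cultures reached saturation at 30 °C; 1 = growth at the plate median or of vehicle wells; lower values mean less growth of the strain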", "conditions": "growth OD", "note": "Among all 5,500 compounds or so, about 2,000 (36%) were called active. About 18% were inconclusive and are not listed. This is one part of the list. Unmarked numbers belong to inactive results. No stated cut-off is given here; in the data, active means normalized growth mostly below about 0.91 (no sharp cut-off); inconclusive means no clear call, values can overlap the other calls; inactive means mostly above about 0.92."}
{"compound": "O=C1C(Cl)=C(Cl)C(=O)C(Cl)=C1Cl", "values": [{"measurement": "normalized growth", "setting": "S. cerevisiae deletion strains, locus YKL009W, strain mrt4, active compounds read low", "value": "1.17 [resistant] (active)"}, {"measurement": "normalized growth", "setting": "S. cerevisiae deletion strains, locus YKL068W, active compounds read low", "value": "0.12 (active)"}, {"measurement": "normalized growth", "setting": "S. cerevisiae deletion strains, locus YKL085W, strain MDH1 (second series), active compounds read low", "value": "0.0519 (active)"}, {"measurement": "normalized growth", "setting": "S. cerevisiae deletion strains, locus YKL085W, strain MDH1, active compounds read low", "value": "0.0519 (active)"}, {"measurement": "normalized growth", "setting": "S. cerevisiae deletion strains, locus YKL160W, strain elf1, active compounds read low", "value": "0.901 (active)"}, {"measurement": "normalized growth", "setting": "S. cerevisiae deletion strains, locus YKL190W, strain CNB1, active compounds read low", "value": "0.629 (active)"}, {"measurement": "normalized growth", "setting": "S. cerevisiae deletion strains, locus YKR001C, strain vps1, active compounds read low", "value": "0.094 (active)"}, {"measurement": "normalized growth", "setting": "S. cerevisiae deletion strains, locus YKR026C, strain gcn3, active compounds read low", "value": 0.987}, {"measurement": "normalized growth", "setting": "S. cerevisiae deletion strains, locus YKR091W, strain srl3, active compounds read low", "value": 0.99}, {"measurement": "normalized growth", "setting": "S. cerevisiae deletion strains, locus YLL001W, strain dnm1, active compounds read low", "value": 0.958}, {"measurement": "normalized growth", "setting": "S. cerevisiae deletion strains, locus YLL026W, active compounds read low", "value": 0.98}, {"measurement": "normalized growth", "setting": "S. cerevisiae deletion strains, locus YLL041C, strain sdh2, active compounds read low", "value": 0.988}, {"measurement": "normalized growth", "setting": "S. cerevisiae deletion strains, locus YLR027C, strain aat2, active compounds read low", "value": "0.899 (active)"}, {"measurement": "normalized growth", "setting": "S. cerevisiae deletion strains, locus YLR039C, strain RIC1, active compounds read low", "value": "0.275 (active)"}, {"measurement": "normalized growth", "setting": "S. cerevisiae deletion strains, locus YLR058C, strain SHM2, active compounds read low", "value": 0.966}, {"measurement": "normalized growth", "setting": "S. cerevisiae deletion strains, locus YLR102C, strain apc9, active compounds read low", "value": "0.254 (active)"}, {"measurement": "normalized growth", "setting": "S. cerevisiae deletion strains, locus YLR113W, strain HOG1, active compounds read low", "value": "0.145 (active)"}, {"measurement": "normalized growth", "setting": "S. cerevisiae deletion strains, locus YLR221C, strain rsa3, active compounds read low", "value": "0.855 (active)"}, {"measurement": "normalized growth", "setting": "S. cerevisiae deletion strains, locus YLR258W, strain gsy2, active compounds read low", "value": 0.978}, {"measurement": "normalized growth", "setting": "S. cerevisiae deletion strains, locus YLR262C, strain YPT6 (second series), active compounds read low", "value": "0.703 (active)"}, {"measurement": "normalized growth", "setting": "S. cerevisiae deletion strains, locus YLR262C, strain YPT6, active compounds read low", "value": "0.168 (active)"}, {"measurement": "normalized growth", "setting": "S. cerevisiae deletion strains, locus YLR268W, strain sec22, active compounds read low", "value": "0.256 (active)"}, {"measurement": "normalized growth", "setting": "S. cerevisiae deletion strains, locus YLR320W, strain mms22, active compounds read low", "value": 0.92}, {"measurement": "normalized growth", "setting": "S. cerevisiae deletion strains, locus YLR330W, strain CHS5, active compounds read low", "value": "0.129 (active)"}, {"measurement": "normalized growth", "setting": "S. cerevisiae deletion strains, locus YLR342W, strain FKS1 (second series), active compounds read low", "value": "0.243 (active)"}, {"measurement": "normalized growth", "setting": "S. cerevisiae deletion strains, locus YLR342W, strain FKS1, active compounds read low", "value": 0.935}, {"measurement": "normalized growth", "setting": "S. cerevisiae deletion strains, locus YLR357W, strain rsc2, active compounds read low", "value": 0.86}, {"measurement": "normalized growth", "setting": "S. cerevisiae deletion strains, locus YLR370C, strain arc18, active compounds read low", "value": 0.919}, {"measurement": "normalized growth", "setting": "S. cerevisiae deletion strains, locus YLR371W, strain rom2, active compounds read low", "value": "0.151 (active)"}, {"measurement": "normalized growth", "setting": "S. cerevisiae deletion strains, locus YLR384C, strain iki3, active compounds read low", "value": 0.966}, {"measurement": "normalized growth", "setting": "S. cerevisiae deletion strains, locus YLR418C, strain cdc73, active compounds read low", "value": "0.292 (active)"}, {"measurement": "normalized growth", "setting": "S. cerevisiae deletion strains, locus YML016C, strain PPZ1, active compounds read low", "value": "0.776 (active)"}, {"measurement": "normalized growth", "setting": "S. cerevisiae deletion strains, locus YML032C, strain rad52, active compounds read low", "value": 0.912}, {"measurement": "normalized growth", "setting": "S. cerevisiae deletion strains, locus YML120C, strain ndi1, active compounds read low", "value": "0.9 (active)"}, {"measurement": "normalized growth", "setting": "S. cerevisiae deletion strains, locus YML124C, strain tub3, active compounds read low", "value": "0.708 (active)"}, {"measurement": "normalized growth", "setting": "S. cerevisiae deletion strains, locus YMR058W, strain fet3, active compounds read low", "value": 0.909}, {"measurement": "normalized growth", "setting": "S. cerevisiae deletion strains, locus YMR078C, strain ctf18, active compounds read low", "value": "0.551 (active)"}, {"measurement": "normalized growth", "setting": "S. cerevisiae deletion strains, locus YMR125W, strain sto1, active compounds read low", "value": "0.792 (active)"}, {"measurement": "normalized growth", "setting": "S. cerevisiae deletion strains, locus YMR129W, active compounds read low", "value": 0.957}, {"measurement": "normalized growth", "setting": "S. cerevisiae deletion strains, locus YMR205C, strain PFK2, active compounds read low", "value": 0.932}, {"measurement": "normalized growth", "setting": "S. cerevisiae deletion strains, locus YMR223W, strain ubp8, active compounds read low", "value": "0.182 (active)"}, {"measurement": "normalized growth", "setting": "S. cerevisiae deletion strains, locus YMR231W, strain pep5, active compounds read low", "value": 0.971}, {"measurement": "normalized growth", "setting": "S. cerevisiae deletion strains, locus YMR263W, strain SAP30, active compounds read low", "value": "0.794 (active)"}, {"measurement": "normalized growth", "setting": "S. cerevisiae deletion strains, locus YMR307W, strain GAS1, active compounds read low", "value": "0.112 (active)"}, {"measurement": "normalized growth", "setting": "S. cerevisiae deletion strains, locus YNL067W, strain RPL9B, active compounds read low", "value": "0.63 (active)"}, {"measurement": "normalized growth", "setting": "S. cerevisiae deletion strains, locus YNL071W, strain lat1, active compounds read low", "value": "0.824 (active)"}, {"measurement": "normalized growth", "setting": "S. cerevisiae deletion strains, locus YNL128W, strain TEP1, active compounds read low", "value": "0.341 (active)"}, {"measurement": "normalized growth", "setting": "S. cerevisiae deletion strains, locus YNL153C, strain GIM3, active compounds read low", "value": "0.814 (active)"}, {"measurement": "normalized growth", "setting": "S. cerevisiae deletion strains, locus YNL183C, strain NPR1, active compounds read low", "value": "0.0843 (active)"}, {"measurement": "normalized growth", "setting": "S. cerevisiae deletion strains, locus YNL209W, strain ssb2, active compounds read low", "value": "0.888 (active)"}, {"measurement": "normalized growth", "setting": "S. cerevisiae deletion strains, locus YNL233W, strain BNI4, active compounds read low", "value": "0.17 (active)"}, {"measurement": "normalized growth", "setting": "S. cerevisiae deletion strains, locus YNL248C, strain rpa49, active compounds read low", "value": "0.884 (active)"}, {"measurement": "normalized growth", "setting": "S. cerevisiae deletion strains, locus YNL250W, strain rad50, active compounds read low", "value": "0.0728 (active)"}, {"measurement": "normalized growth", "setting": "S. cerevisiae deletion strains, locus YNL271C, strain bni1, active compounds read low", "value": "0.0654 (active)"}, {"measurement": "normalized growth", "setting": "S. cerevisiae deletion strains, locus YNL298W, strain CLA4, active compounds read low", "value": "0.0642 (active)"}, {"measurement": "normalized growth", "setting": "S. cerevisiae deletion strains, locus YNL307C, strain MCK1, active compounds read low", "value": "0.206 (active)"}, {"measurement": "normalized growth", "setting": "S. cerevisiae deletion strains, locus YNL322C, strain KRE1 (second series), active compounds read low", "value": 0.924}, {"measurement": "normalized growth", "setting": "S. cerevisiae deletion strains, locus YNL322C, strain KRE1, active compounds read low", "value": "0.849 (active)"}, {"measurement": "normalized growth", "setting": "S. cerevisiae deletion strains, locus YNR049C, strain mso1, active compounds read low", "value": 0.989}, {"measurement": "normalized growth", "setting": "S. cerevisiae deletion strains, locus YNR052C, strain pop2, active compounds read low", "value": "0.911 (active)"}, {"measurement": "normalized growth", "setting": "S. cerevisiae deletion strains, locus YOL006C, strain TOP1, active compounds read low", "value": "0.357 (active)"}, {"measurement": "normalized growth", "setting": "S. cerevisiae deletion strains, locus YOL012C, strain htz1", "value": 0.457}, {"measurement": "normalized growth", "setting": "S. cerevisiae deletion strains, locus YOL147C, strain pex11, active compounds read low", "value": 0.986}, {"measurement": "normalized growth", "setting": "S. cerevisiae deletion strains, locus YOR001W, strain rrp6, active compounds read low", "value": 0.915}, {"measurement": "normalized growth", "setting": "S. cerevisiae deletion strains, locus YOR061W, strain CKA2, active compounds read low", "value": "0.617 (active)"}, {"measurement": "normalized growth", "setting": "S. cerevisiae deletion strains, locus YOR069W, strain VPS5, active compounds read low", "value": "0.577 (active)"}, {"measurement": "normalized growth", "setting": "S. cerevisiae deletion strains, locus YOR070C, strain gyp1, active compounds read low", "value": "0.917 (active)"}, {"measurement": "normalized growth", "setting": "S. cerevisiae deletion strains, locus YOR080W, strain dia2, active compounds read low", "value": 0.98}, {"measurement": "normalized growth", "setting": "S. cerevisiae deletion strains, locus YOR083W, strain WHI5, active compounds read low", "value": "0.871 (active)"}, {"measurement": "normalized growth", "setting": "S. cerevisiae deletion strains, locus YOR106W, strain vam3, active compounds read low", "value": "0.856 (active)"}, {"measurement": "normalized growth", "setting": "S. cerevisiae deletion strains, locus YOR136W, strain idh2, active compounds read low", "value": "0.307 (active)"}, {"measurement": "normalized growth", "setting": "S. cerevisiae deletion strains, locus YOR144C, strain elg1, active compounds read low", "value": 0.985}, {"measurement": "normalized growth", "setting": "S. cerevisiae deletion strains, locus YOR184W, strain ser1, active compounds read low", "value": "0.195 (active)"}, {"measurement": "normalized growth", "setting": "S. cerevisiae deletion strains, locus YOR231W, strain MKK1, active compounds read low", "value": "0.124 (active)"}, {"measurement": "normalized growth", "setting": "S. cerevisiae deletion strains, locus YOR265W, strain rbl2, active compounds read low", "value": 0.959}, {"measurement": "normalized growth", "setting": "S. cerevisiae deletion strains, locus YOR270C, strain vph1, active compounds read low", "value": 0.977}, {"measurement": "normalized growth", "setting": "S. cerevisiae deletion strains, locus YOR290C, strain snf2, active compounds read low", "value": 0.941}, {"measurement": "normalized growth", "setting": "S. cerevisiae deletion strains, locus YOR316C, strain cot1, active compounds read low", "value": "0.677 (active)"}, {"measurement": "normalized growth", "setting": "S. cerevisiae deletion strains, locus YPL051W, strain arl3, active compounds read low", "value": "0.841 (active)"}, {"measurement": "normalized growth", "setting": "S. cerevisiae deletion strains, locus YPL055C, strain LGE1, active compounds read low", "value": "0.408 (active)"}, {"measurement": "normalized growth", "setting": "S. cerevisiae deletion strains, locus YPL078C, strain atp4, active compounds read low", "value": 0.964}, {"measurement": "normalized growth", "setting": "S. cerevisiae deletion strains, locus YPL106C, strain sse1, active compounds read low", "value": "0.838 (active)"}, {"measurement": "normalized growth", "setting": "S. cerevisiae deletion strains, locus YPL240C, strain hsp82, active compounds read low", "value": 0.979}, {"measurement": "normalized growth", "setting": "S. cerevisiae deletion strains, locus YPL241C, strain CIN2, active compounds read low", "value": 0.995}, {"measurement": "normalized growth", "setting": "S. cerevisiae deletion strains, locus YPL256C, strain CLN2, active compounds read low", "value": "0.132 (active)"}, {"measurement": "normalized growth", "setting": "S. cerevisiae deletion strains, locus YPR119W, strain clb2, active compounds read low", "value": "0.444 (active)"}, {"measurement": "normalized growth", "setting": "S. cerevisiae deletion strains, locus YPR141C, strain kar3, active compounds read low", "value": "0.11 (active)"}, {"measurement": "normalized growth", "setting": "S. cerevisiae deletion strains, locus YPR163C, strain tif3, active compounds read low", "value": "0.321 (active)"}, {"measurement": "normalized growth", "setting": "S. cerevisiae deletion strains, locus YPR167C, strain met16, active compounds read low", "value": "0.176 (active)"}, {"measurement": "normalized growth", "setting": "S. cerevisiae deletion strains, strain wtn01, active compounds read low", "value": "0.32 (active)"}, {"measurement": "normalized growth", "setting": "S. cerevisiae strains, strain wild type, active compounds read low", "value": "0.423 (active)"}]}
